Measurements: PubChem BioAssay AID1438 (Sanford-Burnham Center for Chemical Genomics, 2008)
In all, about 2,200 compounds went through this assay and about 45 (2%) were called active. How the calls were made is not given here. These entries were drawn from the full list. Results with a measured potency or affinity are listed apart.

Molecular target: Runt-related transcription factor 1 (Homo sapiens) + Core-binding factor subunit beta (Homo sapiens) (UniProt Q01196+Q13951)
Assay: Runt domain/CBFb-SMMHC interaction disruptors – biochemical, TR-FRET (AID 1438)
Conditions: at 20 µM, active compounds read high

Sequence of Runt-related transcription factor 1 (Homo sapiens) + Core-binding factor subunit beta (Homo sapiens) (Q01196 whole entry, looked up, the tested form may be a part): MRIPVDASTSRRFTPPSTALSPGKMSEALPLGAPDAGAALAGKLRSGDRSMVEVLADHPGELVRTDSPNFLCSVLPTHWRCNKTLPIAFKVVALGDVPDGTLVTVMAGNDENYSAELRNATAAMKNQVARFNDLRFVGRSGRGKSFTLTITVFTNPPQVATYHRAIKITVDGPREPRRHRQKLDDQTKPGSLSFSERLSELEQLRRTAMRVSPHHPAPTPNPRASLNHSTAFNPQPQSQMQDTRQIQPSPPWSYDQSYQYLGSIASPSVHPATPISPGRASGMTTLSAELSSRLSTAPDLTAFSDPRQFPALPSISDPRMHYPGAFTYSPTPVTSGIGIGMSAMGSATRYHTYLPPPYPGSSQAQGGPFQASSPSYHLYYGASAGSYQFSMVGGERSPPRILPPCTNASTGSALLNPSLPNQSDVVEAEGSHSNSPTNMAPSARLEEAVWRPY
Sequence of Runt-related transcription factor 1 (Homo sapiens) + Core-binding factor subunit beta (Homo sapiens) (Q13951 whole entry, looked up, the tested form may be a part): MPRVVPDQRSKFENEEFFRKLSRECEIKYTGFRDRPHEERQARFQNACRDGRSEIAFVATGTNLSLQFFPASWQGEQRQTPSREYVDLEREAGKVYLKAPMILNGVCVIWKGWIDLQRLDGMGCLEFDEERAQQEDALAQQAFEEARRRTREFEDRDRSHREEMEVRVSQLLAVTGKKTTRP

Row | Structure (SMILES) | inhibition
1 | COc1cc(-c2nnc(SCc3cc(=O)oc4cc(O)c(O)cc34)o2)cc(OC)c1OC | 49.9% (inactive)
2 | CC(=O)Nc1sc2c(c1C(N)=O)CCN(Cc1ccccc1)C2 | -0.2% (inactive)
3 | Cc1ccc2nc3c(cc(S(=O)(=O)c4ccccc4)c(=N)n3Cc3ccco3)c(=O)n2c1 | -7.9% (inactive)
4 | CCOC(=O)C1=C(CSc2nc3c(cc2C#N)CN(C)CC3)OC(N)=C(C#N)C1c1ccccc1 (configuration not stated) | 29.2% (inactive)
5 | Cc1cccn2c(=O)c3cc(C(N)=S)c(=N)n(CCCN4CCOCC4)c3nc12 | -11.3% (inactive)
6 | Cc1c(O)ccc2c3c(c(=O)oc12)CCC(C)C3 (configuration not stated) | 19.7% (inactive)
7 | COCCOC(=O)C1=C(C)NC2=C(C(=O)CC(C)(C)C2)C1c1cccnc1 (configuration not stated) | 35.5% (inactive)
8 | CCN1C2=C(C(=O)CCC2)C(c2ccc(O)c(Br)c2)C2=C1CCCC2=O | 19.7% (inactive)
9 | Cc1ccc(C)c(OCCn2cc(/C=C(\C#N)C(=O)NCc3ccco3)c3ccccc32)c1 | 17.3% (inactive)
10 | CNC(=O)/C(C#N)=C/c1c(N(Cc2ccccc2)Cc2ccccc2)nc2c(C)cccn2c1=O | -14.8% (inactive)
11 | CCOc1ccc(-n2c(N)c(C(=O)NCc3ccco3)c3nc4ccccc4nc32)cc1 | 43.5% (inactive)
12 | Cc1ccc2[nH]cc(C(=O)CN3CCC4(CC3)OCCO4)c2c1 | 2.6% (inactive)
13 | COCCCNC(=S)NCCNc1nc2c(C)c(C)ccc2cc1C#N | -1.9% (inactive)
14 | COc1cc2cc(C(=O)N3CCN(Cc4ccc5c(c4)OCO5)CC3)c(=O)oc2cc1OC | -6.8% (inactive)
15 | CC(=O)Nc1nc2n(n1)C(c1ccc(Cl)cc1)C=C(C)N2 (configuration not stated) | 45.7% (inactive)
16 | COCCCn1c(=NC(=O)c2ccncc2)c(C#N)cc2c(=O)n3cccc(C)c3nc21 | 14% (inactive)
17 | C=CCNc1nc(NCc2ccccc2)c(C#N)c2c1CN(C)CC2 | 31.3% (inactive)
18 | c1ccn2c(c1)nc1c2nc2ccccn21 | 8.5% (inactive)
19 | CC(C)N1CCc2c(sc(NC(=S)NC(=O)c3ccccc3)c2C#N)C1 | 21.2% (inactive)
20 | O=C1CCCC2=C1C(c1ccc(Br)cc1)c1c([nH]c(=S)[nH]c1=O)N2 (configuration not stated) | 42.6% (inactive)
21 | CCOC(=O)c1cc2ccc(OC)cc2oc1=O | -9.7% (inactive)
22 | CCOC(=O)c1c(NC(=O)C(F)(OC)C(F)(F)F)sc2c1CCN(C)C2 (configuration not stated) | -4.1% (inactive)
23 | CCOC(=O)c1cc2c(=O)n3ccccc3nc2n(CCCOC)c1=NC(=O)c1ccncc1 | 2.5% (inactive)
24 | CCOC(=O)c1cc2c(=O)n3ccccc3nc2n(CCCOC)c1=NC(=O)c1cccnc1 | 47.6% (inactive)

Row | Structure (SMILES) | inhibition
25 | O=C(c1ccccc1)c1cc2ccc(O)cc2oc1=O | -8.4% (inactive)
26 | CC(=O)N1c2ccccc2C2(O)N=C(C)SC12 (configuration not stated) | 28.9% (inactive)
27 | CCN1C=C(C(=O)OC)C(c2cccc(OC)c2OC)C(C(=O)OC)=C1 | -23.2% (inactive)
28 | COc1ccc(Br)cc1C1NC(=O)c2c(sc3c2CCN(C)C3)N1 (configuration not stated) | 15% (inactive)
29 | COCCCNC(=O)c1cc2c(=O)n3cccc(C)c3nc2n(C(C)C)c1=N | 1.4% (inactive)
30 | Cc1ccc(-n2c(=O)c(C#N)cc3c(=O)n4cccc(C)c4nc32)cc1 | 48.6% (inactive)
31 | CCOC(=O)c1cc2c(=O)n3ccccc3nc2n(Cc2ccco2)c1=NC(=O)c1cccc(OC)c1 | -10.1% (inactive)
32 | N#Cc1c(N)n(CCc2ccc(F)cc2)c2nc3ccccc3nc12 | 32% (inactive)
33 | CCc1cc2c(COC(=O)c3c(C)noc3C)cc(=O)oc2cc1O | -33.2% (inactive)
34 | CC(=O)c1c(N2CCN(C)CC2)nc(=S)n(Cc2ccccc2)c1C | 15.7% (inactive)
35 | NNc1nc2sc3c(c2c(=O)n1C1CCCCC1)CCN(Cc1ccccc1)C3 | -9.4% (inactive)
36 | O=c1c2ccccc2sn1-c1nccs1 | -7% (inactive)
37 | COCCCn1c(=O)/c(=C\c2ccc(OC(F)F)c(OC)c2)s/c1=C(/C#N)C(=O)NCCOC | -12.1% (inactive)
38 | COCCN1C=C(C(=O)OC)C(c2cc(Br)c(OC)c(OC)c2)C(C(=O)OC)=C1 | 47.6% (inactive)
39 | CCN1CCc2c(C#N)c(N3CCOCC3)nc(NCc3ccccc3)c2C1 | 35.4% (inactive)
40 | CCN1/C(=C/C(=O)c2ccco2)Sc2ccccc21 | 15.1% (inactive)
41 | CCOc1ccc2nc(NCCNC(=O)CC)c(C#N)cc2c1 | 33.5% (inactive)
42 | O=C(Cc1nc2ccccc2s1)c1ccc(O)cc1O | 15.1% (inactive)
43 | N=c1c(C(=O)NCc2ccc(F)cc2)cc2c(=O)n3ccccc3nc2n1CCCN1CCOCC1 | 38.7% (inactive)
44 | O=C(O)c1c2c(nc3ccccc13)/C(=C/c1ccc(O)cc1)CC2 | -6.6% (inactive)
45 | Cc1cc(Nc2ccccc2)nc2cc(O)ccc12 | 15.5% (inactive)
46 | CN1CCN(Cc2c(O)ccc3cc(-c4ccccn4)c(=O)oc23)CC1 | -17.3% (inactive)
47 | Cc1ccccc1C(=O)N=c1c(C#N)cc2c(=O)n3cccc(C)c3nc2n1Cc1ccco1 | 47% (inactive)
